ELG1 DNA repair: ELG1-dependent DNA repair inhibition | HEK293T ELG1-luciferase reporter, luminescence, 16 h; DNA damage induced by 5-fluorouridine | Potency, µM (series often up to 46.1 µM), actives largely listed as inhibitors | 330,000 tested, 2.3% active | AID 504467; note: nearly all actives have a fitted effect of over 55% in size
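Quantitative HTS, concentration-response format. 2,000 cells/well co-treated with 5-fluorouridine and compound, 16 hr in 5% CO2 at 37 °C; ONE-Glo luminescence read after 30 min.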
IL1B secr inh: blocks inflammasome-driven IL-1 beta release | THP-1 LPS/ATP IL-1B secretion, AlphaLISA, 16 h; stronger effect = lower value | activity change, % at 57.5 µM | 360,000 tested, 4.7% active; in the data active = activity change below about -50%; inconclusive = mostly about -30% to -49%
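THP-1 cells pretreated 1 hr with compounds (up to 57.5 uM final), then stimulated with LPS (250 ng/mL final) plus ATP (1.25 mM final); secreted IL-1B measured by AlphaLISA after 16 hr, decreased signal indicating inhibition.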
TDP1 cell noCPT: qHTS for Inhibitors of human tyrosyl-DNA phosphodiesterase 1 (TDP1): qHTS in cells in absence of CPT; 420,000 tested, 15% active; DT40 Tdp1-/- hTDP1 cells, no CPT, ATP luminescence, 48 h; Potency, µM (series often up to 46.2 µM), most hits filed as inhibitors; AID 686978, 2013; note: nearly all actives have a fitted effect of over 55% in size
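Compound effects on proliferation are scored in DT40 Tdp1-/-;hTDP1 cells in the absence of CPT. ATP levels (CellTiter-Glo luminescence) are recorded after a ≥48 hr, 37 °C incubation.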
RORg inh: blocks mouse ROR gamma transcriptional activity. Drosophila S2 Gal4-RORgamma UAS-luciferase reporter, 20 h. 310,000 tested, 5.4% active. AID 2551. Potency, µM (top dose mostly 53.6 µM), actives largely listed as inhibitors; note: nearly all actives have a fitted effect of over 60% in size
Target sequence (P51450 whole entry, looked up, the tested form may be a part): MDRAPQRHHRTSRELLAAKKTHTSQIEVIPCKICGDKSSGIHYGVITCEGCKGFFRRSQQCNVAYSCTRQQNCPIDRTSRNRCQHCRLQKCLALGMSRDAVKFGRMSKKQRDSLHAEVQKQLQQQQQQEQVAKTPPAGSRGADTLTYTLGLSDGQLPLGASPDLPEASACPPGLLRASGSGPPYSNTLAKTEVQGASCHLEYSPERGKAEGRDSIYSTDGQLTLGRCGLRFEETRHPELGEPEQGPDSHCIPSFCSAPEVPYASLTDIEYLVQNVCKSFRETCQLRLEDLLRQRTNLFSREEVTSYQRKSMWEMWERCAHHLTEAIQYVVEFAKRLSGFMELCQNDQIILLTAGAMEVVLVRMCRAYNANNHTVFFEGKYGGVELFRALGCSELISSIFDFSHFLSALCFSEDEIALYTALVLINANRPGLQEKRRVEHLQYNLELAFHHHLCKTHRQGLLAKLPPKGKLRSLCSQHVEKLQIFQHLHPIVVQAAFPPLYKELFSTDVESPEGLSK
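Luminescence from a UAS-regulated Photinus luciferase reporter in stably transfected Drosophila Schneider cells is measured; decreased signal marks ROR gamma inhibition. Fusion expression is induced by 700 uM copper sulfate for 20 hr.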
TDP1 cell CPT: DT40-hTDP1 cell growth loss with CPT; 420,000 tested, 12% active; chicken DT40 Tdp1-/-;hTDP1 cells + 20 nM CPT, ATP luminescence, 48 h; AID 686979; Potency, µM (doses to about 46.2 µM), actives largely listed as inhibitors; note: nearly all actives have a fitted effect of over 55% in size
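Chicken DT40 Tdp1-/- cells stably complemented with human TDP1 were seeded at 400 cells/well in medium containing 20 nM camptothecin, exposed to pin-transferred compounds, and grown at 37 °C for at least 48 hr. Viability was read as ATP luminescence.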
Gal4-VP16 FLuc: counter-screen for ROR gamma inhibitors: Gal4-VP16 reporter. AID 2546. 310,000 tested, 3.5% active. Drosophila S2 Gal4-VP16 UAS-luciferase, luminescence, 20 h. Potency, µM (titrated, usually from 53.6 µM), usual class: inhibitors;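 note: Gal4-VP16 expression switched on by copper sulfate through the metallothionein promoter; nearly all actives have a fitted effect of over 50% in size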
Of the large screens only hits and unclear results are named; the others gave an inactive call. Shown are actives, neighbours in structure and some others; about 21% of the full set was active somewhere. Unless noted, calls come from the whole dose curve; as a rule, active = well fitted curve in the direction sought with a large enough effect; inconclusive = small, poorly fitted or top-dose-only effect, or another doubt; inactive = no such curve, though single readings can be large; an effect the other way counts as inactive or inconclusive.

CCOC(=O)c1c(S(=O)(=O)N2CCC(C(=O)Nc3ccccc3OC)CC2)c(C)n(CC)c1C	none (no result: ELG1 DNA repair, IL1B secr inh, RORg inh, Gal4-VP16 FLuc)
O=C(NCc1cccnc1)C(=O)Nc1nc(C23CC4CC(CC(C4)C2)C3)cs1	ELG1 DNA repair inconclusive, TDP1 cell noCPT 16.4µM, RORg inh inconclusive, TDP1 cell CPT inconclusive
CCOc1ccccc1NC(=O)CSc1nnc(CNC(=O)COc2ccc(Cl)cc2)o1	none
COc1ccccc1NS(=O)(=O)c1cc(NC(=O)c2cccnc2)ccc1N1CCCCC1	ELG1 DNA repair 18µM, IL1B secr inh inconclusive, TDP1 cell noCPT 23µM, TDP1 cell CPT inconclusive (no result: RORg inh, Gal4-VP16 FLuc)
CC(C)C(NC(=O)c1ccoc1)c1nnc2n1CCN(C(=O)/C=C/c1ccc(F)cc1)CC2 (stereo unspecified)	none (no result: ELG1 DNA repair, IL1B secr inh, RORg inh, Gal4-VP16 FLuc)
CCCCCN1C(C(=O)c2ccccc2)=C(NC(C)=O)c2ccccc2S1(=O)=O	TDP1 cell noCPT 18µM, TDP1 cell CPT 16µM (no result: ELG1 DNA repair, IL1B secr inh, RORg inh, Gal4-VP16 FLuc)
CCc1ccccc1Nc1nn2c(=O)c3ccc(C(=O)NC(C)C)cc3nc2s1	none (no result: ELG1 DNA repair, IL1B secr inh, RORg inh, Gal4-VP16 FLuc)
COc1ccc(NC(=O)C[C@H]2C(=O)N(Cc3ccccc3)C[C@@H]2CSC)cc1	TDP1 cell noCPT inconclusive, TDP1 cell CPT inconclusive (no result: ELG1 DNA repair, RORg inh, Gal4-VP16 FLuc)
O=C(c1ccc(Cl)cc1)c1ccc(Oc2cc(NN3CCCCC3)c([N+](=O)[O-])cc2[N+](=O)[O-])cc1	TDP1 cell CPT inconclusive
Cc1cccc(CCNC(=O)c2ccc3c(c2)nc2n3CCCCC2)c1	TDP1 cell noCPT inconclusive, TDP1 cell CPT 21µM (no result: ELG1 DNA repair, IL1B secr inh, RORg inh, Gal4-VP16 FLuc)
Cc1ccc(NC(=O)CN(C(=O)N2CCN(C)CC2)S(=O)(=O)c2ccc(C)cc2)cc1	none (no result: RORg inh, Gal4-VP16 FLuc)
Cc1noc(C)c1COc1ccc(C(=O)N2CCN(c3ccccc3F)CC2)cc1	ELG1 DNA repair inconclusive, TDP1 cell noCPT inconclusive (no result: RORg inh, Gal4-VP16 FLuc)
O=C1N=C(N2CCCC2C(=O)O)S/C1=C\c1ccco1 (stereo unspecified)	TDP1 cell noCPT 18µM, TDP1 cell CPT 8.2µM
CCOC(=O)CN(C(=O)c1snc(C(N)=O)c1N)C(C(=O)NC1CCCCC1)c1ccc(F)cc1 (stereo unspecified)	none
COc1ccc(Cl)cc1NC(=O)c1noc(C)c1[N+](=O)[O-]	TDP1 cell noCPT 2.3µM, RORg inh inconclusive, TDP1 cell CPT 2.9µM, Gal4-VP16 FLuc inconclusive
CCn1nc(C)c(CN2Cc3ccccc3OC(c3ccccc3OC)C2)c1C (stereo unspecified)	TDP1 cell noCPT inconclusive (no result: ELG1 DNA repair, IL1B secr inh, RORg inh, Gal4-VP16 FLuc)
CCCCC(C=O)CC (stereo unspecified)	none (no result: ELG1 DNA repair, IL1B secr inh, TDP1 cell noCPT, TDP1 cell CPT)
O=CNC1(c2ccccc2)CCCCC1	none (no result: ELG1 DNA repair, RORg inh, Gal4-VP16 FLuc)
COc1cc(-c2cc(-c3ccc(O)cc3)nc(N)c2C#N)ccc1O	ELG1 DNA repair inconclusive, IL1B secr inh -65.1, TDP1 cell noCPT inconclusive
Cc1cccc(Nc2nc(N)nc(CN3CCN(c4ccc(F)cc4)CC3)n2)c1	ELG1 DNA repair inconclusive, IL1B secr inh inconclusive, TDP1 cell noCPT 16µM, TDP1 cell CPT 18µM
COc1ccc(C(=O)NC(=S)NNC(=O)c2ccc3ccccc3n2)cc1	ELG1 DNA repair inconclusive, TDP1 cell noCPT 18.4µM, TDP1 cell CPT inconclusive
O=S(=O)(c1ccc(-c2csc(Nc3ccc(F)cc3)n2)cc1)N1CCCC1	TDP1 cell noCPT 11.6µM, RORg inh inconclusive, TDP1 cell CPT 11.6µM
Fc1ccccc1N1CCN(c2ncnc3[nH]ncc23)CC1	TDP1 cell noCPT inconclusive, RORg inh inconclusive, TDP1 cell CPT 15µM
CCCCN1C[C@H](CSC)[C@@H](CC(=O)Nc2ccc(Br)cc2)C1=O	TDP1 cell noCPT 23µM, TDP1 cell CPT inconclusive (no result: ELG1 DNA repair, RORg inh, Gal4-VP16 FLuc)
O=c1ccc2cc(S(=O)(=O)N3CCN(c4cc(Cl)ccc4Cl)CC3)ccc2o1	TDP1 cell noCPT inconclusive
O=C1NC(=O)/C(=C/c2ccccn2)S1	ELG1 DNA repair inconclusive
CN1C(=O)c2cccc(NCCCCCCN3C(=O)c4ccccc4C3=O)c2C1=O	ELG1 DNA repair 15µM, IL1B secr inh inconclusive, TDP1 cell noCPT 9.2µM, TDP1 cell CPT 21µM

Bioassay records: PubChem BioAssay, National Center for Advancing Translational Sciences (NCATS)
